Most compounds without a hit are left out; they make up all but 17% or so of the library.
DT40 TDP1 no CPT: qHTS for Inhibitors of human tyrosyl-DNA phosphodiesterase 1 (TDP1): qHTS in cells in absence of CPT; DT40 Tdp1-/- hTDP1 cells, no CPT, ATP luminescence, 48 h; Potency, µM (series often up to 46.2 µM), without a hit: at the highest dose activity change, negative = growth inhibition, most hits filed as inhibitors; actives 15% (n = 420,000); AID 686978, 2013; also: % is scaled to controls: 0 for no effect and ±100 for the full control effect; nearly all actives have a fitted effect of over 55% in size
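Readout: luminescence from CellTiter-Glo after 30 min in the dark at RT. Cells: DT40 Tdp1-/- with stable hTDP1, 400/well. Exposure: compounds alone, ≥48 hr, 37 °C.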
ATXN viability: cell viability loss in ATXN counter-screen; S2 cells (HEK-293 line with an ATXN2-luciferase reporter) viability, CellTiter-Fluor protease fluorescence, 24 h; actives 0.49% (n = 400,000); Potency, µM (titrated, usually from 56.7 µM), most hits filed as cytotoxic; also: nearly all actives have a fitted effect of over 40% in size
HepG2 tox: counter-screen for TGF-b inhibitors: cytotoxicity in HepG2 cells | Potency, µM (doses to about 46.1 µM), without a hit: at the top dose activity change, negative = cytotoxicity, hits mostly cytotoxic | HepG2 CAGA-GFP viability, ATP luminescence, 18 h | actives 0.76% (n = 410,000)
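HepG2 CAGA-GFP cells (1000/well, DMEM with 1% FBS) received compound, then TGF-beta at 500 pg/mL final, and were incubated 18 hours at 37 degrees C. Viability was read by CellTiter-Glo luminescence. Media-only wells were set as complete cell-killing and DMSO as no toxicity.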
ATXN2 expr inh: inhibitors of ATXN2 expression. HEK-293 ATXN2-luciferase reporter, luminescence, 24 h. Potency, µM (titrated, usually from 57 µM), inactives show top-dose activity change, negative = inhibition, most hits filed as inhibitors. actives 0.72% (n = 360,000). AID 1745845; also: % is scaled to controls: 0 for no effect and ±100 for the full control effect; nearly all actives have a fitted effect of over 55% in size
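ATXN2-luciferase reporter cells (luciferase flanked by upstream and downstream ATXN2 gene portions) were treated 24 h at 37 °C with compounds at up to 57 uM. SteadyGlo luminescence gave expression; GF-AFC fluorescence gave viability.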
DT40 TDP1 CPT: growth inhibition of DT40 Tdp1-/-;hTDP1 cells with camptothecin (screen for TDP1 inhibitors). chicken DT40 Tdp1-/-;hTDP1 cells + 20 nM CPT, ATP luminescence, 48 h. actives 12% (n = 420,000). Potency, µM (titrated, usually from 46.2 µM), for the others: at the highest dose activity change, negative = growth inhibition, most hits filed as inhibitors. AID 686979; also: % is scaled to controls: 0 for no effect and ±100 for the full control effect; nearly all actives have a fitted effect of over 55% in size
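Chicken DT40 Tdp1-/- cells complemented with human TDP1, 400 cells/well, exposed to compounds plus 20 nM camptothecin for at least 48 h at 37 C; viability read as ATP content by CellTiter-Glo luminescence.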
TGFb inhibitor: TGF-b pathway inhibition | HepG2 CAGA-GFP TGF-b/SMAD3 reporter, GFP fluorescence, 18 h; TGF-beta stimulated, 500 pg/mL final | Potency, µM (top dose mostly 46.1 µM), for inactives: top-dose activity, negative = inhibition, hits mostly inhibitors | actives 1.2% (n = 410,000) | AID 588855; also: % is scaled to controls: 0 for no effect and ±100 for the full control effect; nearly all actives have a fitted effect of over 65% in size
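Inhibition was scored as loss of TGF-beta-induced (500 pg/mL final, 18 hours, 37 degrees C) GFP in HEPG2 cells carrying a CAGA-GFP reporter, in DMEM with 1% FBS. Well GFP was summed per cell; Activity was normalised to unstimulated and stimulated DMSO wells, then concentration-response fitting.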
Active calls of the source: *; i = inactive; ? = inconclusive; · = no result given; [ ] = another dose, or the depositor's remark. Calls follow the shape of the dose curve; as a rule, active = well fitted curve in the direction sought with a large enough effect; inconclusive = small, poorly fitted or top-dose-only effect, or another doubt; inactive = no such curve, though single readings can be large; an effect the other way counts as inactive or inconclusive. Potency is read from the fitted curve at half-maximal effect.

SMILES	DT40 TDP1 no CPT	ATXN viability	HepG2 tox	ATXN2 expr inh	DT40 TDP1 CPT	TGFb inhibitor
Cc1ccc(S(=O)(=O)N/N=C\c2ccccc2OCc2ccccc2)cc1	18µM*	i	-35%	-4%	?	?
C=CCNc1nc(Cl)nc(NCc2ccco2)n1	-5%	i	1%	-7%	-22%	-13%
COc1cc(Cl)c(NC(=O)CCS(=O)(=O)c2ccc3c(c2)NC(=O)CO3)c(OC)c1	-16%	i	1%	14%	13%	-27%
O=C(Nc1ccc2nc(-c3ccco3)[nH]c2c1)c1ccco1	?	i	-36%	31%	?	-9%
CCc1nc2c(OCc3ccc(C(F)(F)F)cc3)cccn2c1N(C)C(C)=O	?	i	-11%	-15%	?	-6%
Cc1ccc(C(C[N+](=O)[O-])c2c(C)[nH]n(-c3ccccc3)c2=O)cc1 (centres undefined)	5.8µM*	i	-27%	3%	4.6µM*	?
Nc1c(C(O)(C(F)(F)F)C(F)(F)F)cc(C(O)(C(F)(F)F)C(F)(F)F)c2ccccc12	?	?	18µM*	?	?	11µM*
CC1CC(C)(C)CC2(C1)NC(=O)N(CC(=O)Nc1c(F)cccc1F)C2=O (centres undefined)	3%	i	-6%	11%	6%	-5%
Cc1cccc(CNC(=O)Cc2ccc(NC(=O)N3CCCCc4ccccc43)cc2)c1	16µM*	?	-36%	11%	?	?
CCc1cc(-c2n[nH]c(C)c2Oc2ccc(C(C)C)cc2)c(O)cc1O	-24%	?	-104%	-32%	?	-10%
CCc1ccc(-c2nc(CN3CCCC(C(=O)NCCc4ccc(OC)c(OC)c4)C3)c(C)o2)cc1 (centres undefined)	13µM*	?	-49%	-23%	23µM*	0%
CN(C)c1ccc(NC(=O)c2ccc(COc3cccc(Cl)c3)o2)cc1	?	i	-8%	10%	21µM*	-29%
CCc1ccccc1NC(=O)CN(C)C(=O)Cn1ncc(Cl)c(Cl)c1=O	6.5µM*	·	-35%	?	5.8µM*	0%
COc1ccc(Cn2nnnc2C(c2ccccc2)N2CCN(c3ccccc3)CC2)cc1 (centres undefined)	?	·	9%	·	?	1%
Cc1c(Cl)cccc1NC(=O)C(=O)NNS(=O)(=O)c1ccc(F)cc1	-1%	i	-13%	-3%	-22%	-11%
COc1ccc(OC)c(/C=N/N=C2\SCC(=O)N2Cc2ccco2)c1	?	i	-36%	18%	-22%	5%
Cc1ccc(NC(=O)CCCn2c(=O)c3cccn3c3ccccc32)c(C)c1	15µM*	·	-16%	·	15µM*	-12%
COc1cc2nc(N3CCCN(C)CC3)nc(Nc3ccncc3)c2cc1OC	7.9µM*	·	-4%	·	3.2µM*	?
CCOC(=O)N1CCN(C(=O)CN(C2CCCCC2)S(=O)(=O)c2ccc(C)cc2)CC1	?	i	-3%	1%	?	9%
COc1ccc(CCNC(=O)c2ccc3c(c2)N(Cc2ccc(F)cc2)C(=O)CS3)cc1OC	16µM*	·	-4%	·	15µM*	?
COc1cc(O)c(C(CCN2CCCCC2)c2ccc3c(c2)OCO3)c(OC)c1 (centres undefined)	?	?	-6%	?	?	?
COC(=O)[C@@]1(Cc2ccc(F)cc2)[C@H]2c3cc(C(=O)N4CCCC4)n(CCO)c3C[C@H]2CN1C(=O)c1ccccc1	-22%	i	-17%	-3%	?	-20%
Nc1ncnc2c1ncn2[C@@H]1O[C@H](CCC(=O)NCc2ccccc2)[C@@H](O)[C@H]1O	2%	i	1%	14%	?	5%
CC1=CS(=O)(=O)CC1Sc1nc2ccccc2[nH]1 (centres undefined)	5%	i	3%	1%	12%	8%
CCc1noc(C)c1C(=O)Nc1ccc(C)c(S(=O)(=O)N2CCCCCC2)c1	?	?	-25%	-33%	16µM*	?
SMILES	DT40 TDP1 no CPT	ATXN viability	HepG2 tox	ATXN2 expr inh	DT40 TDP1 CPT	TGFb inhibitor
CC1=C(C(=O)Nc2ccc(Cl)cc2)C(c2ccccc2F)n2nc(SCc3cccc(Cl)c3)nc2N1 (centres undefined)	23µM*	i	-1%	0%	?	-13%
COc1ccc(C(CCN(Cc2ccc(OC)c(OC)c2)C(C)=O)C(C)C)cc1 (centres undefined)	?	i	-26%	-13%	18µM*	-27%
Cc1nn(-c2ccccc2)c(C)c1/C=C1\C(=O)N(C)C(=S)N1C	16µM*	i	-16%	6%	?	-19%
C=CCN1C(=O)S/C(=C/c2ccc(Sc3nc4ccccc4[nH]3)o2)C1=O	21µM*	?	-36%	?	23µM*	20µM*
O=C1C(Br)=C(c2ccccc2)C(c2ccccc2)=C1c1ccccc1	0.92µM*	·	18%	?	0.58µM*	0%
CCOc1ccc(/C=C/c2nc(C#N)c(NC(C)c3ccccc3)o2)cc1 (centres undefined)	12µM*	·	-38%	·	13µM*	-30%
O=C(Nc1ccc(F)c(Cl)c1)c1cc(C2CCCCN2C(=O)CCCc2ccccc2)on1 (centres undefined)	18µM*	i	-32%	-10%	?	-15%
COc1ccc(C(CC(=O)O)N2Cc3ccccc3C2=O)cc1 (centres undefined)	21%	i	5%	-12%	-7%	2%
Cc1ccc(C(=O)C[n+]2cccc3ccccc32)cc1	18µM*	i	-37%	3%	?	0%
CSc1ccc(CN2CCC(C)(Oc3ccccc3C)C2)cc1 (centres undefined)	?	i	-41%	-2%	?	?
Cc1nn(-c2ccccc2)c(Cl)c1/C=N/Nc1nc2ccccc2n1C	15µM*	?	-54%	·	26µM*	?
CC(C)C(=O)Nc1ccc(NC(=O)c2cccc3c(Br)cccc23)cc1	?	?	2%	-26%	16µM*	0%
Cn1c(=O)c2cccnc2c(=O)n1C	9%	i	-1%	·	0%	11%
COc1ccc(-n2nc(C(=O)Nc3cc(OC)c(OC)c(OC)c3)c(=O)n(C)c2=O)cc1	-28%	·	-13%	·	?	-2%
CC1(C)CCCC2=C1CC1C(=O)N(N)C(=O)C1C2 (centres undefined)	-26%	i	-25%	-30%	34%	-18%
COc1cc(/C=C/C(=O)OCC(=O)N2c3ccccc3NC(=O)C2(C)C)cc(OC)c1OC	10µM*	i	-68%	?	18µM*	?
Oc1ccc(Nc2nc(Cl)nc(NCc3ccco3)n2)cc1	?	i	-29%	21%	-5%	4%

From PubChem BioAssay
